Measured values reported in PubChem BioAssay (Tox21).
Unmarked numbers belong to inactive results. Results filed as inconclusive are left out. Where a call stands in place of a potency, no number is given. Activity calls are given as the source filed them. Unless noted, calls follow the shape of the full dose curve.

Tests used:
[1] = Nuclear factor erythroid 2-related factor 2/antioxidant responsive element (Nrf2/ARE) small molecule agonists: qHTS cell viability counter screen in human keratinocytes (AID 1919968; active = well fitted curve in the direction sought with a large enough effect in the repeat runs; an effect the other way counts as inactive or inconclusive; also: nearly all actives have a fitted effect of over 55% in size; also: potency is read from the fitted curve at half-maximal effect)
Procedure, shortened: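 Viability counter-screen: KeratinoSens reporter cells, DMSO-delivered compounds, 23 h at 37 C, CellTiter-Fluor fluorescence.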

[2] = Nuclear factor erythroid 2-related factor 2/antioxidant responsive element (Nrf2/ARE) small molecule agonists: luciferase reporter gene qHTS assay in human keratinocytes (AID 1919969); also: nearly all actives have a fitted effect of over 35% in size; also: potency is read from the fitted curve at half-maximal effect
[3] = G protein-coupled receptor (GPCR) small molecule agonists, calcium flux assay: HEK293 wild type cell line counter screen (AID 1920065)
Procedure, shortened: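 In this agonist-mode screen, ATP is the positive control and DMSO the vehicle. Cells grow 18 h before a 1 h dye incubation at 37 C; signal is taken at Ex/Em 480/540 over 3 min.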

[4] = p53 small molecule agonists, cell-based qHTS assay with human liver microsomes: qHTS cell viability counter screen (AID 1963579); also: nearly all actives have a fitted effect of over 45% in size; also: potency is read from the fitted curve at half-maximal effect
Procedure, shortened: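 p53RE-bla cells (4,000/well) were pre-incubated 5 h at 37 C, then given compounds in DMSO plus human liver microsomes (0.5 mg/mL final) and NADPH (0.5 mg/mL final) for 16 h at 37 C. Viability was read by CellTiter-Glo luminescence.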

[5] = p53 small molecule agonists, cell-based qHTS assay with rat liver microsomes: qHTS cell viability counter screen (AID 1963580); also: nearly all actives have a fitted effect of over 45% in size; also: potency is read from the fitted curve at half-maximal effect
Procedure, shortened: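 p53RE-bla HCT-116 cells were exposed 16 h at 37 C to compounds with rat liver microsomes (0.5 mg/mL) and NADPH (0.5 mg/mL). Viability was measured in the same wells as ATP content by CellTiter-Glo luminescence.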

[6] = molecular target: 5-hydroxytryptamine receptor 2A (Homo sapiens) (UniProt P28223); assay: 5-hydroxytryptamine receptor 2A (HTR2A) small molecule antagonists, cell-based qHTS assay (AID 1963586); also: nearly all actives have a fitted effect of over 45% in size; also: potency is read from the fitted curve at half-maximal effect
Procedure, shortened: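 Antagonist-mode intracellular calcium assay: DOI (4 nM) added after 5 min compound pre-incubation at room temperature to dye-loaded HTR2A-CHO cells. Fluorescence followed for 3 min, sampled every second.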

[7] = molecular target: 5-hydroxytryptamine receptor 2A (Homo sapiens) (UniProt P28223); assay: 5-hydroxytryptamine receptor 2A (HTR2A) small molecule agonists, cell-based qHTS assay (AID 1963587); also: nearly all actives have a fitted effect of over 30% in size; also: potency is read from the fitted curve at half-maximal effect
Procedure, shortened: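 CHO cells stably expressing human HTR2A, plated 18 h, loaded with calcium dye 1 h at 37 C. Agonist mode: compounds added and intracellular calcium fluorescence recorded kinetically for 2 min at 1 sec intervals.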

[8] = molecular target: Muscarinic acetylcholine receptor M1 (Homo sapiens) (UniProt P11229); assay: Cholinergic receptor muscarinic 1 (CHRM1) small molecule antagonists, cell-based qHTS assay (AID 1963588); also: nearly all actives have a fitted effect of over 40% in size
Procedure, shortened: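 CHRM1-CHO calcium-flux assay, antagonist mode. Cells were seeded 18 h, dye-loaded 1 h at 37 C and given compound for 5 min at RT, then acetylcholine was added at 50nM. FDSS fluorescence was read 3 min; 15 concentrations, three runs.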

[9] = molecular target: Muscarinic acetylcholine receptor M1 (Homo sapiens) (UniProt P11229); assay: Cholinergic receptor muscarinic 1 (CHRM1) small molecule agonists, cell-based qHTS assay (AID 1963589); also: nearly all actives have a fitted effect of over 35% in size
Procedure, shortened: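 Stable CHRM1-CHO cells (human receptor) were incubated 18 h, dye-loaded for 1 h at 37 C and exposed to test compounds for agonist activity, with calcium-dependent fluorescence followed kinetically.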

[10] = cAMP Responsive Elements (CRE) small molecule agonists, cell-based qHTS assay (AID 1963590)
Procedure, shortened: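 FRET-based beta-lactamase readout (LiveBLAzer B/G, 2 h RT) quantified CRE activation in HEK 293T CRE-bla cells after 3 h treatment with DMSO-dissolved compounds.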

[11] = cAMP Responsive Elements (CRE) small molecule antagonists, cell-based qHTS assay (AID 1963591; active = well fitted inhibition curve with a large enough effect in the signal ratio in the repeat runs, not every such curve was filed as active; the % refers to the signal ratio)
Procedure, shortened: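 qHTS in CRE-bla HEK 293T cells: compound in DMSO, then 0.25 uM NKH477 (final), 3 h at 37 °C/5% CO2; beta-lactamase FRET read-out after 2 h substrate incubation.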

[12] = molecular target: Beta-2 adrenergic receptor (Homo sapiens) (UniProt P07550); assay: Adrenergic beta2 receptor (ADRB2) small molecule antagonists, cell-based qHTS assay (AID 1963592); also: series mostly up to about 92 µM; nearly all actives have a fitted effect of over 50% in size
Procedure, shortened: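 Cells (CHO, stable ADRB2 overexpression) incubated 18-20hr at 37C; compounds added from DMSO; agonist mix (1nM isoproterenol, 100uM IBMX, 25uM Ro-20-1724) added; 0.5hr RT; d2-cAMP and anti-cAMP-cryptate added; 1hr RT; 665/615 nm read.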

[13] = molecular target: D(2) dopamine receptor (Homo sapiens) (UniProt P14416); assay: Dopamine D2 receptor (DRD2) small molecule agonists, cell-based qHTS assay (AID 1963594); also: nearly all actives have a fitted effect of over 35% in size
Procedure, shortened: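 HEK293 cells stably expressing human DRD2, pre-treated with PDE inhibitor Ro20-1724 (0.1 mM final) and compound 10 min at room temperature, then stimulated with NKH477 (200nM […]) for 30 min. cAMP read by HTRF (665/620 nm).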

[14] = molecular target: D(2) dopamine receptor (Homo sapiens) (UniProt P14416); assay: Dopamine D2 receptor (DRD2) small molecule antagonists, cell-based qHTS assay (AID 1963595; active = well fitted inhibition curve with a large enough effect in the signal ratio in the repeat runs, with a control signal flat; the % refers to the signal ratio)
Procedure, shortened: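 HTRF cAMP read-out at 665 and 620 nm emission (340 nm excitation). Antagonist mode: compounds were tested against 12 nM quinpirole in DRD2-HEK293 cells, with 200 nM NKH477 raising cAMP and 0.1 mM Ro20-1724 blocking its breakdown.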

[15] = molecular target: KiSS-1 receptor (Homo sapiens) (UniProt Q969F8); assay: Human kisspeptin (KISS1R) small molecule agonists, calcium flux assay in KISS1R-HEK293 cells (AID 1920064; active = well fitted curve in the direction sought with a large enough effect in the repeat runs; an effect the other way counts as inactive or inconclusive)
Procedure, shortened: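 Intracellular calcium mobilization in KISS1R-HEK293 cells was recorded by fluorescence (Ex/Em 480/540) for 3 min following compound addition to cells pre-loaded 1 h with calcium dye.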

[16] = p53 small molecule agonists, cell-based qHTS assay with human liver microsomes (AID 1963577)
Procedure, shortened: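 p53RE-bla reporter cells were pre-incubated 5 h at 37 C, then treated with compounds plus human liver microsomes (0.5 mg/mL final) and NADPH (0.5 mg/mL final) for 16 h at 37 C. Beta-lactamase activity was read by LiveBLAzer fluorescence after 2 h at room temperature.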

[17] = p53 small molecule agonists, cell-based qHTS assay with rat liver microsomes (AID 1963578)
Procedure, shortened: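 p53RE-bla cells were exposed to compounds together with rat liver microsomes (0.5 mg/mL final) and NADPH (0.5 mg/mL final) for 16 h at 37 C, then read by LiveBLAzer beta-lactamase fluorescence after 2 h at room temperature.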

[18] = p53 small molecule agonists, cell-based qHTS assay: qHTS cell viability counter screen (AID 1963581); also: nearly all actives have a fitted effect of over 45% in size; also: potency is read from the fitted curve at half-maximal effect
Procedure, shortened: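 Compounds are pinned onto HCT-116 p53RE-bla cells and left 16 h at 37 C. Following the reporter FRET read, ATP is quantified by CellTiter-Glo luminescence after 30 min at room temperature.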

[19] = molecular target: Beta-2 adrenergic receptor (Homo sapiens) (UniProt P07550); assay: Adrenergic beta2 receptor (ADRB2) small molecule agonists, cell-based qHTS assay (AID 1963593);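 also: CHO cells stably overexpressing human ADRB2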
Procedure, shortened: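 CHO cells stably over-expressing ADRB2 were plated overnight at 37C, then dosed with compounds plus a stimulation mix containing 100uM IBMX and 25uM Ro-20-1724 for 0.5hr at room temperature. cAMP was measured by HTRF competition, 1hr.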

[20] = p53 small molecule agonists, cell-based qHTS assay (AID 1963582; active = well fitted activation curve with a large enough effect in the signal ratio in the repeat runs, not every such curve was filed as active; the % refers to the signal ratio)
Procedure, shortened: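 Agonist activity was scored from beta-lactamase FRET fluorescence in p53RE-bla cells treated 16 h at 37 C with compounds in DMSO, substrate incubation being 2 h at room temperature.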

Chain of KiSS-1 receptor (Homo sapiens) (Q969F8 whole entry, looked up): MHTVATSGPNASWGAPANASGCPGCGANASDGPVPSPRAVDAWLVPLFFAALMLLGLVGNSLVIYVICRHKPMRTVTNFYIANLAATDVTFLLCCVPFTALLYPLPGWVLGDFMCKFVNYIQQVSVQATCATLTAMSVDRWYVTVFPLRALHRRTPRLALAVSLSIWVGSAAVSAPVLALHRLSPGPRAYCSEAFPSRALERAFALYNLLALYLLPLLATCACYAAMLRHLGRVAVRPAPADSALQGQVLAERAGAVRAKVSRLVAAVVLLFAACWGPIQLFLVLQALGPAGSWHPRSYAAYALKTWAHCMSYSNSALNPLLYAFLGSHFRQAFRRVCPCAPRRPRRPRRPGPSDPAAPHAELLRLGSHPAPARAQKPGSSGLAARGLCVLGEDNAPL
Chain of Beta-2 adrenergic receptor (Homo sapiens) (P07550 whole entry, looked up): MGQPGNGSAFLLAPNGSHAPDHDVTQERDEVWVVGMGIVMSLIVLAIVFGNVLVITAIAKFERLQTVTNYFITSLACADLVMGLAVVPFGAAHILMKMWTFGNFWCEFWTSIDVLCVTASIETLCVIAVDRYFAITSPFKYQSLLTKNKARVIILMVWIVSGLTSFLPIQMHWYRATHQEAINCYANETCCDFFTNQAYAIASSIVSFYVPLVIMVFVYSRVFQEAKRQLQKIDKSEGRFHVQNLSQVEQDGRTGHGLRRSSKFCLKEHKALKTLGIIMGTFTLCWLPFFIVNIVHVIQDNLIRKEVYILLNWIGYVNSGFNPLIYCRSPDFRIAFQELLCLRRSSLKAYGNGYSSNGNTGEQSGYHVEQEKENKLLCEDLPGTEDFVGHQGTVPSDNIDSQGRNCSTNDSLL
Chain of D(2) dopamine receptor (Homo sapiens) (P14416 whole entry, looked up): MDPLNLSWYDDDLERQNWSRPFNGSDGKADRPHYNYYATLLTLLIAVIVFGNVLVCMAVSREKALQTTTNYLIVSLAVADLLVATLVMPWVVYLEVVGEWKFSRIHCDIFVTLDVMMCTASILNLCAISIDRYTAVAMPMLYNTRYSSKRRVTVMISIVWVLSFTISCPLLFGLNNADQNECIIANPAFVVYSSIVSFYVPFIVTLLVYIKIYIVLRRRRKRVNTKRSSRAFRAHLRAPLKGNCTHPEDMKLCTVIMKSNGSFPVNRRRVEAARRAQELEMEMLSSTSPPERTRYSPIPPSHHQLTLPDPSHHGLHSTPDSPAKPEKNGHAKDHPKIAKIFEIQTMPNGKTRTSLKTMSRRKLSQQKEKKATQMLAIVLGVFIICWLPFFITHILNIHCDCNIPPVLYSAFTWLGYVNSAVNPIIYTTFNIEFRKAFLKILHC
Chain of Muscarinic acetylcholine receptor M1 (Homo sapiens) (P11229 whole entry, looked up): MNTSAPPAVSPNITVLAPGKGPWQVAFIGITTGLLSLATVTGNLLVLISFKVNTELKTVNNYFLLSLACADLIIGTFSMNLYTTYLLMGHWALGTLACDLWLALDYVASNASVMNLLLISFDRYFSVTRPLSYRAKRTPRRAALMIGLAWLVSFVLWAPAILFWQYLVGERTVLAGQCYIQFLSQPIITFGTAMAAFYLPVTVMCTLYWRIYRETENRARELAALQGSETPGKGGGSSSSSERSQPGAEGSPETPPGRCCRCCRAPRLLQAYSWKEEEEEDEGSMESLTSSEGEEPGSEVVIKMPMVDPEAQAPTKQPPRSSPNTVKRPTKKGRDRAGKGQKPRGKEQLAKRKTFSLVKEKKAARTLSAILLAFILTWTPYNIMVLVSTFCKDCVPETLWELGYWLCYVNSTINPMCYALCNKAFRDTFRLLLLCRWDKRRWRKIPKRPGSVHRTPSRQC
Chain of 5-hydroxytryptamine receptor 2A (Homo sapiens) (P28223 whole entry, looked up): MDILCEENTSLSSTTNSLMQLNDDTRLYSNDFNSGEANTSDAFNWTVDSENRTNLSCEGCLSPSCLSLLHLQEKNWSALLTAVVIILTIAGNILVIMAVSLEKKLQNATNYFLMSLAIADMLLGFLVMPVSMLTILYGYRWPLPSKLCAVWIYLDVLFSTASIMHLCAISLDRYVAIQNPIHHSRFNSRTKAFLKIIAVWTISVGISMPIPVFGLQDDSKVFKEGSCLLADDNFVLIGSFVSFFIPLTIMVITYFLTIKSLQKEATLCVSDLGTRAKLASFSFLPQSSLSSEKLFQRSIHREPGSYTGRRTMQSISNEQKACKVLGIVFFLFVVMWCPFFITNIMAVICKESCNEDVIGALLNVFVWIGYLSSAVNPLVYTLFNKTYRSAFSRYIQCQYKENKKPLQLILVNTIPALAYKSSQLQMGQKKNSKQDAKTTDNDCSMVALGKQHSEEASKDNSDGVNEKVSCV

Question: What does the source list for OCCBr?
Answer: Potency [1]: inactive; Potency [2]: inactive; Potency [3]: inactive; Potency [4]: inactive; Potency [5]: inactive; Potency [6]: inactive; Potency [7]: inactive; Potency [8]: inactive; Potency [9]: inactive; Potency [10]: inactive; Potency [11]: inactive; Potency [12]: inactive; Potency [13]: inactive; Potency [14]: inactive

Question: For CC(=O)O[C@H]1CC[C@@]2(C)C(=CC[C@@H]3[C@@H]2CC[C@]2(C)C(=O)CC[C@@H]32)C1, which Potency [1] is on record?
Answer: inactive

Question: And the Potency [2]?
Answer: inactive

Question: And the Potency [15]?
Answer: inactive

Question: And the Potency [3]?
Answer: inactive

Question: What about the Potency [16] of the same compound?
Answer: inactive

Question: And the Potency [17]?
Answer: inactive

Question: And the Potency [4]?
Answer: inactive

Question: And the Potency [5]?
Answer: inactive

Question: And the Potency [18]?
Answer: inactive

Question: What about the Potency [6] of the same compound?
Answer: inactive

Question: And the Potency [7]?
Answer: inactive

Question: What about the Potency [9] of the same compound?
Answer: inactive

Question: What about the Potency [12] of the same compound?
Answer: inactive

Question: And the Potency [13]?
Answer: inactive

Question: And the Potency [14]?
Answer: inactive

Question: With [Cl][Hg][c]1ccccc1 as the compound, how does the Potency [1] read?
Answer: 2.73 µM (active)

Question: What about the Potency [2] of the same compound?
Answer: 0.969 µM (active)

Question: What about the Potency [15] of the same compound?
Answer: inactive

Question: And the Potency [3]?
Answer: inactive

Question: What about the Potency [16] of the same compound?
Answer: inactive

Question: What about the Potency [17] of the same compound?
Answer: inactive

Question: What about the Potency [4] of the same compound?
Answer: 4.58 µM (active)

Question: And the Potency [5]?
Answer: 8.14 µM (active)

Question: And the Potency [18]?
Answer: 2.89 µM (active)

Question: What about the Potency [6] of the same compound?
Answer: inactive

Question: And the Potency [7]?
Answer: 49 µM (active)

Question: And the Potency [8]?
Answer: inactive

Question: Which results are given for CC(C)(C)C(=O)C(Oc1ccc(Cl)cc1)n1cncn1 (stereo unspecified)?
Answer: Potency [1]: inactive; Potency [2]: inactive; Potency [3]: inactive; Potency [17]: inactive; Potency [5]: inactive; Potency [18]: inactive; Potency [6]: inactive; Potency [7]: inactive; Potency [9]: inactive; Potency [11]: inactive; Potency [19]: inactive; Potency [13]: inactive; Potency [14]: inactive

Question: With CC(=O)NC1CCSC1=O (stereo unspecified) as the compound, how does the Potency [1] read?
Answer: inactive

Question: And the Potency [2]?
Answer: inactive

Question: What about the Potency [3] of the same compound?
Answer: inactive

Question: What about the Potency [5] of the same compound?
Answer: inactive

Question: And the Potency [18]?
Answer: inactive

Question: What about the Potency [6] of the same compound?
Answer: inactive

Question: What about the Potency [7] of the same compound?
Answer: inactive

Question: And the Potency [8]?
Answer: inactive

Question: What about the Potency [9] of the same compound?
Answer: inactive

Question: What about the Potency [10] of the same compound?
Answer: inactive

Question: And the Potency [11]?
Answer: inactive

Question: What about the Potency [12] of the same compound?
Answer: inactive

Question: And the Potency [14]?
Answer: inactive

Question: For O=C(O)COc1ccc(Cl)cc1, which Potency [1] is on record?
Answer: inactive

Question: What about the Potency [2] of the same compound?
Answer: inactive

Question: And the Potency [3]?
Answer: inactive

Question: What about the Potency [4] of the same compound?
Answer: inactive

Question: What about the Potency [5] of the same compound?
Answer: inactive

Question: And the Potency [18]?
Answer: inactive

Question: What about the Potency [20] of the same compound?
Answer: inactive

Question: What about the Potency [8] of the same compound?
Answer: inactive

Question: And the Potency [9]?
Answer: inactive

Question: What about the Potency [12] of the same compound?
Answer: inactive

Question: What about the Potency [19] of the same compound?
Answer: inactive

Question: And the Potency [13]?
Answer: inactive

Question: With NCCc1cc(O)c(O)cc1O as the compound, how does the Potency [1] read?
Answer: inactive

Question: What about the Potency [2] of the same compound?
Answer: inactive

Question: And the Potency [15]?
Answer: inactive

Question: What about the Potency [3] of the same compound?
Answer: inactive

Question: What about the Potency [4] of the same compound?
Answer: inactive

Question: What about the Potency [5] of the same compound?
Answer: inactive

Question: What about the Potency [18] of the same compound?
Answer: inactive

Question: What about the Potency [6] of the same compound?
Answer: 18.3 µM (active)

Question: What about the Potency [7] of the same compound?
Answer: 23.9 µM (active)

Question: And the Potency [8]?
Answer: inactive

Question: And the Potency [9]?
Answer: inactive

Question: What about the Potency [10] of the same compound?
Answer: inactive

Question: And the Potency [11]?
Answer: inactive

Question: And the Potency [12]?
Answer: inactive

Question: What about the Potency [19] of the same compound?
Answer: inactive

Question: And the Potency [13]?
Answer: inactive

Question: And the Potency [14]?
Answer: inactive
